Measurements taken from PubChem BioAssay AID1159580 (chemical genetic matrix, 2015).
In all, about 5,500 compounds went through this assay and about 2,000 (36%) were called active. Roughly 18% stayed inconclusive and do not appear here. Cut-off read from the data, not from the text of the source: active = normalized growth mostly below about 0.91 (no sharp cut-off); inconclusive = no clear call, values can overlap the other calls; inactive = mostly above about 0.92. The list shows a part of the results.

Assay: chemical genetic growth profiling, strain panel (AID 1159580);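 note: tested at 20 µM; growth read once vehicle control cultures reached saturation at 30 °C; 1 = growth at the plate median or of vehicle wells; lower values mean less growth of the strain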
Settings: S. cerevisiae deletion strains, growth OD

Measured: normalized growth

NCC#Cc1ccccc1
inactive: locus YAL013W, strain DEP1, stronger effect = lower value 1.04 | locus YAL040C, strain CLN3, stronger effect = lower value 0.989 | locus YCL061C, strain MRC1 (second series), stronger effect = lower value 1.01 | locus YDR150W, strain NUM1, stronger effect = lower value 1.02 | locus YDR363W, strain ESC2, stronger effect = lower value 1.02 | locus YER002W, strain NOP16, stronger effect = lower value 1 | locus YGR229C, strain SMI1, stronger effect = lower value 1.07 | locus YMR263W, strain SAP30, stronger effect = lower value 1 | locus YMR307W, strain GAS1, stronger effect = lower value 1.01 | locus YNL128W, strain TEP1, stronger effect = lower value 1.01 | locus YNL153C, strain GIM3, stronger effect = lower value 1.15 | locus YNL175C, strain NOP13, stronger effect = lower value 1.01 | locus YNL197C, strain WHI3, stronger effect = lower value 1.01 | locus YNL224C, strain SQS1, stronger effect = lower value 1.01 | locus YOR083W, strain WHI5 (second series), stronger effect = lower value 1.01 | locus YPL055C, strain LGE1, stronger effect = lower value 1.04
